Test results taken from PubChem BioAssay (NCI).
This is part of a sample that, as a whole, favours compounds with a hit. Of some 79,000 tested, about 15% had one in any assay. Unmarked numbers belong to inactive results. Activity calls are given as the source filed them. Rule as the data show it: active = growth inhibition above about 70%; inactive = the rest.

Columns and labels:
[1] = NCI Yeast Anticancer Drug Screen. Data for the rad50 strain (AID 155);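 also: 0% = growth of vehicle-only cultures of the same strain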; settings: S. cerevisiae rad50 strain growth inhibition, hits give high values
In short: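 Readout: growth inhibition relative to vehicle-treated cultures. Compound exposure was carried out in a genetically defined yeast strain deficient in DNA damage repair.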

[2] = NCI Yeast Anticancer Drug Screen. Data for the mec2-1 strain (AID 157); settings: S. cerevisiae mec2-1 strain, hits give high values
In short: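 Readout is yeast growth inhibition, normalised to vehicle-treated controls, in the mec2-1 strain exposed to compound.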

[3] = NCI Yeast Anticancer Drug Screen. Data for the sgs1 mgt1 strain (AID 161);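 also: 0% = growth of cultures given vehicle only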; settings: S. cerevisiae sgs1 mgt1 strain, hits give high values
In short: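 Compounds are added to genetically altered yeast, and growth is compared with cultures given vehicle alone to give percent inhibition.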

[4] = NCI Yeast Anticancer Drug Screen. Data for the cln2 rad14 strain (AID 165);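 also: 0% = growth equal to vehicle treated cultures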; settings: S. cerevisiae cln2 rad14 strain, hits give high values
In short: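 Relative to vehicle controls, growth inhibition of compound-treated cln2 rad14 yeast was recorded.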

[5] = NCI Yeast Anticancer Drug Screen. Data for the bub3 strain (AID 167); settings: S. cerevisiae bub3 mutant strain, hits give high values
In short: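 Readout: yeast growth inhibition, expressed relative to vehicle-only wells. The test organism is a mutant strain from a panel with lesions in DNA repair or checkpoint genes.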

[6] = NCI Yeast Anticancer Drug Screen. Data for the mlh1 rad18 strain (AID 175); settings: S. cerevisiae mlh1 rad18 strain growth inhibition, hits give high values
In short: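 Test agents were incubated with a yeast strain of defined genotype (DNA damage repair defect). Inhibition of growth was derived by comparison with vehicle-exposed cultures.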

[7] = at 5.0 µM (retest, dose inferred, filed as 0.5)
[8] = at 50.0 µM (retest, dose inferred, filed as 5.0)

SMILES | growth inhibition [1, 7] | growth inhibition [1, 8] | growth inhibition ([1]; at 50.0 µM) | growth inhibition [2, 7] | growth inhibition [2, 8] | growth inhibition ([2]; at 50.0 µM) | growth inhibition [3, 7] | growth inhibition [3, 8] | growth inhibition ([3]; at 50.0 µM) | growth inhibition [4, 7] | growth inhibition [4, 8] | growth inhibition ([4]; at 50.0 µM) | growth inhibition [5, 7] | growth inhibition [5, 8] | growth inhibition ([5]; at 50.0 µM) | growth inhibition [6, 7] | growth inhibition [6, 8] | growth inhibition ([6]; at 50.0 µM)
CC(=O)Oc1c(C2CCCCC2)cc([N+](=O)[O-])cc1[N+](=O)[O-] | 96% (active) | 99% (active) | 99.5% (active) | 91% (active) | 99% (active) | 99.7% (active) | 98% (active) | 99% (active) | 99.5% (active) | 79% (active) | 99% (active) | 98% (active) | 85% (active) | 99% (active) | 99.5% (active) | 97% (active) | 98% (active) | 99.6% (active)
CCCN(CCC)CC(O)c1ccc2ccc3ccc(Cl)cc3c2c1 (configuration not stated) | 20% | 98% (active) | 99.8% (active) | 18% | 98% (active) | 99.8% (active) | 39% | 99% (active) | 99.8% (active) | 29% | 98% (active) | 99.6% (active) | 38% | 98% (active) | 99.5% (active) | 27% | 99% (active) | 99.8% (active)
CC(=O)c1c2c(cc3c1CC1(Cc4cc5c(cc4C1)C(=O)CCC5)C3)CCCC2 (configuration not stated) | 34% | 32% | -15.8% | 23% | 25% | -16% | 22% | 27% | 8.95% | 22% | 30% | 8.4% | 32% | 33% | 6.25% | 28% | 29% | 13.8%
Cc1cccc2c(=O)c3ccccc3oc12 | 5% | 42% | 47.5% | 2% | 11% | 17.2% | -1% | 18% | 15.4% | 12% | -1% | -63.5% | 9% | 19% | 14.5% | 9% | 11% | 3.5%
COc1cc2c(cc1OC)C(N(C)C)C(c1ccccc1)=C2Cl (configuration not stated) | 0% | 96% (active) | 91.2% (active) | -28% | 99% (active) | 93.5% (active) | 1% | 96% (active) | 92.2% (active) | 14% | 98% (active) | 91.5% (active) | 25% | 98% (active) | 90.8% (active) | 7% | 99% (active) | 90.4% (active)
CN1C(=O)[C@@H]2N(N(C)C1=O)[C@@]1(Br)C(=O)N(C)C(=O)[C@@]21Br | 18% | 78% (active) | 92.5% (active) | 4% | 57% | 79% (active) | 18% | 84% (active) | 87.8% (active) | 4% | 24% | 67.8% | 1% | 53% | 94.5% (active) | 14% | 91% (active) | 97.8% (active)
CN(C)CCCSc1c2ccccc2nc2cc(NCC(=O)Nc3ccccc3-c3ccccc3NC(=O)CNc3ccc4c(SCCCN(C)C)c5ccccc5nc4c3)ccc12 | 53% | 98% (active) | 90.6% (active) | 38% | 99% (active) | 92.5% (active) | 32% | 98% (active) | 93.3% (active) | 30% | 63% | 78.3% (active) | 39% | 98% (active) | 91.5% (active) | 41% | 98% (active) | 90.7% (active)
NC(=S)N/N=C/c1ccc([N+](=O)[O-])o1 | 11% | 27% | 66% | 3% | 14% | 43.7% | 4% | 24% | 65.2% | -3% | 2% | 13.7% | 10% | 45% | 24.2% | 13% | 43% | 75.3% (active)
O=C(CC(=O)c1cc(Cl)ccc1O)c1cccnc1 | 2% | 95% (active) | 68% | 2% | 49% | 17.9% | 1% | 91% (active) | 49.9% | 7% | 49% | -21.1% | 4% | 94% (active) | -16.1% | 2% | 99% (active) | 47%
